# Bead autofluor – flagged as autofluorescent in microsphere protease counterscreen. compound autofluorescence counterscreen, microsphere flow cytometry; hits give high values. fluorescence intensity (no concentration beside the values). 3.1% of 360,000 active; in the data active = fluorescence intensity above about 16000; inconclusive = no clear call, values can overlap the other calls
# BH1578 lux ind – induces V. cholerae light production without autoinducers; activation, % at 18.7 µM; AID 588436; V. cholerae BH1578 lux reporter, luminescence, 6 h; 0.16% of 350,000 active; in the data active = activation mostly above about 9.7%, no sharp cut-off; inconclusive = no clear call, values can overlap the other calls; inactive = mostly below about 3.7%
# BoNT-A LC inh2 – BoNT A light chain protease inhibition. multiplex microsphere protease substrate cleavage, flow cytometry. inhibition, % at 10 µM. 0.17% of 360,000 active
# BoNT-F LC inh – inhibitors of Botulinum neurotoxin F light chain protease | Multiplex microsphere protease cleavage assay, flow cytometry | inhibition, % at 10 µM | 0.22% of 360,000 active; in the data active = inhibition above about 35%, passing the limit was not always enough; inconclusive = no clear call, values can overlap the other calls
# Anthrax LF prot – anthrax lethal factor protease inhibition; P15917; AID 588501; inhibition, % at 10 µM; multiplex microsphere protease cleavage assay, LF; 0.12% of 360,000 active
# Target sequence (P15917 whole entry, looked up): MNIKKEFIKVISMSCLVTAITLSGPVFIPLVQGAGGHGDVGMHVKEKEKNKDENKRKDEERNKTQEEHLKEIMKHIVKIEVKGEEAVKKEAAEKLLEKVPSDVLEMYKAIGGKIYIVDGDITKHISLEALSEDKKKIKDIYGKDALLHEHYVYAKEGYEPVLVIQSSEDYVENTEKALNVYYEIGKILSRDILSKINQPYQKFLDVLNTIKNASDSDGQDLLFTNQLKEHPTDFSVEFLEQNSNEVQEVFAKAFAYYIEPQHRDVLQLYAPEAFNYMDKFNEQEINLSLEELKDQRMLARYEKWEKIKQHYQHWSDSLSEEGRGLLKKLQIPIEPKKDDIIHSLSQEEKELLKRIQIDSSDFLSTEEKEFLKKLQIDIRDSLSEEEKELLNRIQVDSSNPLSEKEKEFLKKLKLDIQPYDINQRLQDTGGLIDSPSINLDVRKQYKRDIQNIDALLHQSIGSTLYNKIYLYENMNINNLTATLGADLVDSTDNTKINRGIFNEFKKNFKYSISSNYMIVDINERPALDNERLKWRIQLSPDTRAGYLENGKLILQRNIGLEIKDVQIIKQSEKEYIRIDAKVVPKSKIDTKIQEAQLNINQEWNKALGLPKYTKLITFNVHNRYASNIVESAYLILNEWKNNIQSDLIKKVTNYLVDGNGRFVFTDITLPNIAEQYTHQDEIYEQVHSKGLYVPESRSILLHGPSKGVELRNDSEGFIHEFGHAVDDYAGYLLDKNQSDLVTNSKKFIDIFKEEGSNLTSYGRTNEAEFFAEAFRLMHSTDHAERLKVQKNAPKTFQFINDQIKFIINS
# Hits are given with their value; - = inactive; ? = inconclusive. Hits are enriched below; roughly 3.5% of the tested compounds scored in any of these assays. Rule as the data show it, unless noted: active = inhibition above about 30%; inconclusive = no clear call, values can overlap the other calls; inactive = below that.
SMILES,Bead autofluor,BH1578 lux ind,BoNT-A LC inh2,BoNT-F LC inh,Anthrax LF prot
NC(=O)Cn1ccc(O)c(Cc2ccc(Cl)cc2Cl)c1=O,-,-,-,-,-
Cc1nn(Cc2ccc(Cl)c(Cl)c2)c(C)c1NC(=O)c1cc(-c2ccco2)on1,21457,-,-,-,-
c1ccc(C2=Nn3c(nnc3-c3cccnc3)SC2)cc1,22262,-,-,-,-
CCOC(=O)c1ccc2nc(NC(=O)c3ccco3)sc2c1,-,-,-,-,-
CCn1c(SCC(N)=O)nnc1-c1cc2c(C)nn(-c3ccccc3)c2s1,23213,-,-,-,-
COc1cc(NC(=O)C(F)(F)F)cc(OC)c1,16433,-,-,-,-
Cc1ccc(S(=O)(=O)NCCC(=O)NCc2cccnc2)cc1,-,-,-,-,-
COC(=O)c1c(N)c(C#N)c2n1CCCCC2,-,-,-,-,-
Cc1ccsc1C(=O)Nc1ccccc1N1CCOCC1,18871,-,-,-,-
Cc1ccc(NC(=O)COc2ccc(Br)cc2CO)cc1,22055,-,-,-,-
Nc1c(-c2ccc(Cl)cc2)cnn1-c1cccc([N+](=O)[O-])c1,-,-,-,-,-
O=C(Nc1cccn2ncnc12)C(Cl)Cl,-,-,-,?,-
Cc1cnc(NC(=O)CSc2nnc(-c3ccncc3)n2C2CCCCC2)s1,-,-,-,-,-
CC(NC(=O)Cc1ccc(S(=O)(=O)N2CCOCC2)s1)c1ccc(Cl)c(Cl)c1 (stereo unspecified),-,-,-,-,-
C=CCNc1nc(-c2ccccc2)nc(-n2ccnc2)n1,18305,-,-,-,-
COc1cc(CC(=O)NCC(C)(C)N2CCOCC2)cc(OC)c1OC,-,-,-,-,-
CCN(CC)S(=O)(=O)c1ccc2nc(SC)sc2c1,18930,-,-,-,-
CCCCSc1nc(NCc2ccco2)c2c3c(sc2n1)COC(C)(C)C3,16223,-,-,-,-
COC(=O)c1ccccc1NC(=S)NC(=O)COc1ccccc1Cl,20710,-,?,-,-
CCOC(=O)CC(=O)CSc1ccc2nnc(-c3cccc(F)c3)n2n1,16650,-,?,-,-
COc1cc(/C=N/n2nnnc2N)ccc1OC(C)=O,-,240.3,-,-,-
COC(=O)c1c(NC(=O)CSc2nnc(C)c(=O)[nH]2)sc(C)c1C,-,-,-,-,-
CC1=NN(c2ccc(Cl)cc2)C(=O)C1,-,-,-,-,-
Nc1nc(SCCN2C(=O)c3ccccc3C2=O)n[nH]1,18492,-,?,-,-
CNc1nnc(-c2ccncc2)s1,16766,-,-,-,-
SMILES,Bead autofluor,BH1578 lux ind,BoNT-A LC inh2,BoNT-F LC inh,Anthrax LF prot
OC[C@@H]1CN(Cc2ccc3c(c2)OCO3)C[C@H](n2cnc3c(NCc4ccc(F)cc4)ncnc32)O1,-,-,-,-,-
CCCCOC(=O)Nc1ccc(N2CCOCC2)cc1,20906,-,?,-,-
Cc1nn(C)c(C)c1S(=O)(=O)NC1CCCC1,-,-,-,-,-
Cc1cccc(-n2nnnc2SCC(=O)NCCN2C(=O)CSC2=O)c1,22931,-,-,-,-
O=C(NC1(C(F)(F)F)C(=O)Nc2c1c(=O)[nH]c(=O)n2-c1ccc(F)cc1)c1cccnc1 (stereo unspecified),18307,-,-,-,-
C=CCNC(=O)c1cccc(Br)c1,23849,-,-,-,-
O=C(Nc1ccc(S(=O)(=O)N2CCN(Cc3ccccc3)CC2)cc1)c1cnccn1,16875,-,-,-,-
Fc1ccc(NC(=S)N/N=C/c2cccc(Br)c2)c(F)c1,20663,-,?,-,-
CN(Cc1nc2ccccc2n1C)C(=O)c1cccs1,22484,-,-,-,-
COc1ccc(-c2noc(CCC(=O)NCc3cccnc3)n2)cc1,23172,-,-,-,-
Cc1ccc2c(CNCc3ccco3)cc(=O)oc2c1,23320,-,-,-,-
COc1ccccc1NC(=O)COC(=O)c1cc2ccccc2cc1O,-,-,-,-,-
Cc1nn(Cc2ccc(F)cc2)c(C)c1NC(=O)c1cc(-c2ccc3c(c2)OCO3)on1,-,-,-,-,-
COc1cc(C)ccc1OCC(=O)NC1CCCCCC1,-,-,-,-,-
O=[N+]([O-])c1cc(S(=O)(=O)C(F)(F)F)ccc1NCC1CCCO1 (stereo unspecified),-,-,-,-,-
COc1ccc(/C=N/n2c(C)nc3sc(C)c(C)c3c2=O)cc1,-,-,-,38,?
CCOC(=O)Cc1csc(NC(=O)CSc2nnc(-c3ccc(OC)cc3)n2C)n1,20591,-,?,-,-
Cc1ccc(S(=O)(=O)N2CCC(C(=O)N[C@H](C(=O)NCC3CCCO3)C(C)C)CC2)cc1 (stereo partly specified),20985,-,-,-,-
COc1cccc(-c2cc(C(F)(F)F)nc(-n3cncn3)n2)c1,25001,-,?,-,-
COc1ccc2[nH]cc(CCNC(=O)CCC3CCCCC3)c2c1,-,-,-,-,-
CCOC(=O)c1cccc(NC(=O)CSc2nnnn2C)c1,-,-,-,-,-
CN1CCN(C2CCCCCC2)CC1,23426,-,-,-,-
Cc1cnc(C(=O)OCC(=O)Nc2cc(-c3ccccc3)nn2-c2ccccc2)cn1,-,-,-,-,-
COc1cc2c(cc1OC)CN(CC(=O)NC(=O)NCc1ccccc1)CC2,-,-,-,-,-
CCc1nc2ccc(C(=O)NCc3ccc(OC)cc3)cn2c1N(CC)CCOC,-,-,-,-,-
SMILES,Bead autofluor,BH1578 lux ind,BoNT-A LC inh2,BoNT-F LC inh,Anthrax LF prot
O=S(Cc1ccccc1)CC(O)(c1ccccc1)c1ccccc1 (stereo unspecified),21390,-,-,-,-
O=C(CN1C(=O)c2ccccc2C1=O)Nc1ccccc1,-,-,-,?,-
CCCn1nnnc1-c1cccc(Cl)c1,20165,-,-,-,-
O=C(NCCCc1ccccc1)c1cccc(NC(=O)C2CCCCC2)c1,-,-,-,-,-
O=C(Nc1nnc([C@@H]2C[C@H](O)[C@@H](CO)O2)s1)Nc1ccccc1C(F)(F)F,-,-,-,-,-
Cn1c(CNC(=O)c2cccs2)nnc1SCC(=O)Nc1ccc(Cl)cc1,21585,-,?,-,-
CCN(CC)C(=O)[C@H]1C[C@H](CC(=O)NCCCn2ccnc2)C(=O)N2CCc3c([nH]c4cc(CCC(=O)N(C)C)ccc34)[C@]12C,-,-,-,-,-
CCCCNC(=O)c1ccccc1C(=O)NCCCC,-,-,-,-,-
COc1ccc2sc(NC(=O)CC(C)C)nc2c1,20332,-,-,-,-
COC(=O)c1ccccc1NC(=O)CN(c1c(C)cccc1C)S(C)(=O)=O,-,-,-,-,-
